This is an account of results in PubChem BioAssay (NCI).

The structures appear in SMILES notation. About 83,000 compounds went through this panel and 20% of them were active in at least one assay; those are over-represented in the sample as a whole.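 Testing used 96-well plates and a 48-hour single-concentration exposure. Example: -40 means 40% of the starting cells died.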 Values without a mark were called inactive. The source made the active and inactive calls. The calls were made as follows: active = growth percent below 10; inactive = the rest.

Test systems include NCI-H23 lung; NCI-H226 lung; NCI-H322M lung; HOP-62 NSCLC; NCI-H460 lung; HOP-92 NSCLC; NCI-H522 lung; A549/ATCC NSCLC; 786-0 renal; COLO 205 colon; DU-145 prostate; K-562 leukemia; MALME-3M melanoma; MDA-MB-231 breast; RXF 393 renal; SF-268 CNS; SF-295 CNS; SF-539 CNS; UACC-257 melanoma; M14 melanoma.
Common to all, as to experiment: NCI-60 one-dose screen, 48 h (100 = growth as untreated, 0 = no growth, -100 = all killed)
What all share (conditions): 10 µM unless noted

In the case of `CCOC(=O)[C@@H](C)C[C@H](Cc1ccccc1)NC(=O)c1csc([C@@H](C[C@H](C(C)C)N(C)C(=O)[C@H](CC)NC(=O)[C@H]2CCCCN2C)OC(C)=O)n1`, the growth with NCI-H23 lung is 28.4%; in the assay on NCI-H226 lung it was 65.2%; in the assay with NCI-H322M lung, 43.1%; in the assay with HOP-62 NSCLC it was 20.2%; in the assay on NCI-H460 lung it was 6.53% (active); in the assay with HOP-92 NSCLC it was 41.5%. Also, the growth is -22.8% (active) in the assay on NCI-H522 lung; 7.92% (active) in the assay with A549/ATCC NSCLC; 8.33% (active) with 786-0 renal; -61.6% (active) in the assay with COLO 205 colon; 5.21% (active) in the assay with DU-145 prostate; 6.71% (active) in the assay with K-562 leukemia. Moreover, the growth with MALME-3M melanoma is 71.7%; in the assay on MDA-MB-231 breast it was 5.4% (active); in the assay on RXF 393 renal it was 28.8%; in the assay with SF-268 CNS, 29.1%; in the assay with SF-295 CNS, 1.53% (active); with SF-539 CNS it was -9.33% (active). The growth in the assay with UACC-257 melanoma was 39.1%; in the assay on M14 melanoma it was -25.7% (active).

`COc1cc2c(cc1OCCCn1c(-c3ccccn3)nc3ccccc31)N=C[C@@H]1CCCN1C2=O`: the growth with NCI-H23 lung was 15%; with NCI-H226 lung, -62% (active); with NCI-H322M lung, 25.7%; in the assay with HOP-62 NSCLC, 18%; with NCI-H460 lung, -22.7% (active); in the assay with HOP-92 NSCLC, -59.6% (active). Moreover, the growth was -5.46% (active) in the assay on NCI-H522 lung; 20% in the assay with A549/ATCC NSCLC; -33.7% (active) with 786-0 renal; 9.33% (active) in the assay with COLO 205 colon; 26% with DU-145 prostate; 17.4% in the assay with K-562 leukemia. In addition, the growth in the assay on MALME-3M melanoma was -9.03% (active); in the assay on MDA-MB-231 breast it was 6.19% (active); in the assay on RXF 393 renal, -11.8% (active); in the assay with SF-268 CNS it was 10.4%; in the assay on SF-295 CNS, -3.07% (active); in the assay on SF-539 CNS, 14.3%. Also, the growth in the assay on M14 melanoma is 10.5%.

In the case of `C[N+]12CN3CN(CN(C3)C1)C2`, the growth with NCI-H23 lung was 94.3%; in the assay on NCI-H226 lung, 103%; with NCI-H322M lung it was 110%; in the assay on HOP-62 NSCLC, 88%; with NCI-H460 lung, 107%; in the assay on HOP-92 NSCLC it was 71%. Further, the growth is 94.5% in the assay on NCI-H522 lung; 98.8% in the assay on A549/ATCC NSCLC; 104% with 786-0 renal; 99.4% in the assay on COLO 205 colon; 119% in the assay with DU-145 prostate; 198% with K-562 leukemia. Moreover, the growth is 111% with MALME-3M melanoma; 133% in the assay on MDA-MB-231 breast; 111% in the assay on RXF 393 renal; 106% in the assay with SF-268 CNS; 117% in the assay on SF-295 CNS; 102% in the assay on SF-539 CNS. In addition, the growth in the assay with M14 melanoma is 103%.

Take `COc1cc2c(cc1OCCCCCn1c(-c3ccco3)nc3ccccc31)N=C[C@@H]1CCCN1C2=O`: the growth with NCI-H23 lung is -50% (active); in the assay on NCI-H226 lung, -14.9% (active); with NCI-H322M lung it was -13% (active); in the assay on HOP-62 NSCLC, 6.15% (active); in the assay on NCI-H460 lung, 4.72% (active); in the assay on HOP-92 NSCLC it was -5.94% (active). For the same compound, the growth was -23.9% (active) in the assay with NCI-H522 lung; 9.67% (active) in the assay on A549/ATCC NSCLC; 11.5% with 786-0 renal; 4.57% (active) with COLO 205 colon; 29.3% in the assay with DU-145 prostate; 5.85% (active) in the assay on K-562 leukemia. Moreover, the growth in the assay on MALME-3M melanoma is -47.8% (active); in the assay with MDA-MB-231 breast, 9.17% (active); in the assay with RXF 393 renal it was -40.4% (active); with SF-268 CNS, 8.92% (active); in the assay on SF-295 CNS, 9.61% (active); in the assay with SF-539 CNS, 1.5% (active). Also, in the assay on M14 melanoma, the growth was -23% (active).

Take `Nc1cc2nc3ccccc3nc2cc1N`: the growth with NCI-H23 lung was 77.3%; in the assay with NCI-H226 lung, 85.6%; in the assay on NCI-H322M lung, 99.4%; with HOP-62 NSCLC, 80.4%; in the assay with NCI-H460 lung, 95.7%; with HOP-92 NSCLC, 97.8%. In addition, the growth with NCI-H522 lung is 79.8%; with A549/ATCC NSCLC, 80.1%; in the assay with 786-0 renal, 102%; in the assay with COLO 205 colon, 106%; with DU-145 prostate it was 91.5%; in the assay with K-562 leukemia, 59.8%. Also, the growth in the assay with MALME-3M melanoma is 122%; with MDA-MB-231 breast, 86.9%; with RXF 393 renal it was 81.5%; in the assay with SF-268 CNS, 92.4%; with SF-295 CNS, 89.8%; in the assay with SF-539 CNS, 95.4%. Also, the growth with M14 melanoma is 109%.

Turning to `CN1C(=O)N[C@H]2[C@@H]3NC(=O)c4ccc(Br)n4[C@@H]3C[C@]21O`, the growth in the assay with NCI-H23 lung was -14.5% (active); in the assay on NCI-H226 lung, -17.4% (active); in the assay with NCI-H322M lung, -6.85% (active); in the assay with HOP-62 NSCLC it was -31.8% (active); in the assay on NCI-H460 lung it was -10.6% (active); in the assay on HOP-92 NSCLC, -9.65% (active). Also, the growth in the assay on NCI-H522 lung was -38.2% (active); in the assay with A549/ATCC NSCLC, -9.09% (active); in the assay with 786-0 renal, -19.3% (active); with COLO 205 colon, -49.5% (active); with DU-145 prostate, -8.47% (active); in the assay with K-562 leukemia, -2.38% (active). The growth in the assay on MALME-3M melanoma was -27.3% (active); in the assay on MDA-MB-231 breast, -28% (active); in the assay on RXF 393 renal, -27.5% (active); in the assay with SF-268 CNS, -2.59% (active); with SF-295 CNS it was -36.2% (active); in the assay on SF-539 CNS, -59.8% (active). The growth in the assay with M14 melanoma is -70.8% (active).

In the case of `O=[As](O)(O)c1ccccc1[As](=O)(O)O`, the growth with NCI-H23 lung was 99.9%; with NCI-H226 lung, 112%; in the assay with NCI-H322M lung, 121%; in the assay on HOP-62 NSCLC it was 110%; in the assay with NCI-H460 lung, 116%; in the assay with HOP-92 NSCLC it was 95.9%. Also, the growth in the assay on NCI-H522 lung is 106%; in the assay with A549/ATCC NSCLC it was 91.8%; with 786-0 renal, 119%; with COLO 205 colon it was 111%; in the assay on DU-145 prostate, 109%; in the assay with K-562 leukemia, 107%. Besides, the growth in the assay with MALME-3M melanoma is 115%; with MDA-MB-231 breast, 103%; in the assay with RXF 393 renal, 120%; in the assay with SF-268 CNS, 99.3%; in the assay on SF-539 CNS, 96.3%; in the assay with UACC-257 melanoma, 101%. Further, the growth with M14 melanoma is 116%.

For `OCc1ccc2c(c1)OCO2`, the growth with NCI-H23 lung was 95.8%; in the assay on NCI-H226 lung it was 94.6%; with NCI-H322M lung, 104%; with HOP-62 NSCLC it was 93.5%; with NCI-H460 lung it was 103%; in the assay with HOP-92 NSCLC, 97.3%. The growth with NCI-H522 lung was 90.8%; in the assay with A549/ATCC NSCLC, 92.5%; with 786-0 renal it was 104%; with COLO 205 colon it was 108%; in the assay with DU-145 prostate it was 105%; in the assay with K-562 leukemia, 101%. Further, the growth in the assay with MALME-3M melanoma was 97.5%; in the assay with MDA-MB-231 breast, 102%; with RXF 393 renal, 103%; in the assay with SF-268 CNS it was 100%; in the assay on SF-295 CNS it was 93.8%; in the assay on SF-539 CNS it was 96.1%. For the same compound, the growth in the assay with M14 melanoma was 103%.
